Our source for the growth values is PubChem BioAssay (NCI).

Values joined by “and” are separate entries in the source; they are usually repeats but may differ in a detail not shown here. Equal entries are not always repeated. This is part of a sample that, as a whole, favours compounds with a hit. Of some 83,000 tested, about 20% had one in any assay.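 Single-dose data. Exposure time 48 hours. Values below 10 considered active.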 Active and inactive are the calls of the source.

In this assay the test system is MDA-MB-468 breast. Briefly: NCI-60 one-dose screen, 48 h (100 = growth as untreated, 0 = no growth, -100 = all killed). Particulars: 10 µM unless noted.
Regarding `COc1cc(C2CC(c3cccc(Nc4ccnc5cc(Cl)ccc45)c3)=NN2c2ccc(Cl)cc2)cc(OC)c1OC` (stereo not drawn), the growth was 74.4% (inactive).
To `O=C(NCCCl)Nc1ncccc1OCc1ccccc1` belongs 104% (inactive); to `CCCCc1oc2ccccc2c1C(=O)c1cc(I)c(OCCN(CC)CC)c(I)c1`, -87.4% (active).
In the case of `Cc1cc(C)c2c(Nc3ncnc4c3sc3nc(C)cc(C)c34)n[nH]c2n1` it was 92.2% (inactive); in that of `NS(=O)(=O)c1ccc(-n2cc(CC=O)nn2)cc1`, 102% (inactive); in that of `CCCCC(=O)c1ccc(OC)cc1`, 85.2% (inactive).
As for `COC(=O)[C@H]1CCCN1C(=O)C1CCCN1C(=O)[C@@H](Cc1ccccc1)NC(=S)Nc1cc(C(F)(F)F)cc(C(F)(F)F)c1` (stereo partly drawn), the growth was 100% (inactive) and 58.2% (inactive).
In the case of `COc1ccccc1Nc1cc(O)c2c(=O)cc(-c3ccccc3)oc2c1` it was -1.72% (active); in that of `CN1C(=O)N(C)C2C1NN=c1s/c(=C\c3ccc(F)cc3)c(=O)n12` (stereo not drawn), -11.4% (active).
Regarding `O=[N+]([O-])c1ccc2c(c1)Cc1ccccc1-2`, the growth is 84.1% (inactive).
In the case of `CCCCCCC/C=C/[C@H]1O[C@]23C(=O)C[C@@]4(C[C@@H](OC5OC(CO)C(O)C(O)C5O)C[C@@H]4[C@H]2C=C1C)OC3=O` (stereo partly drawn) it was 25.7% (inactive); in that of `COc1cc(OC)c2sc(-c3ccc(-n4cncc4-c4ccc(OC)c(OC)c4)cc3)nc2c1`, 31% (inactive).
With `CCOc1ccccc1C(=O)N1CCN(c2cc(Cl)cc(Cl)c2)CC1`, the growth is 3.92% (active).
On to `CN(C)c1ccc(C(=O)OCCCCCCl)cc1`, for which the growth is 95.3% (inactive).
In the case of `O=C(N/N=C/c1ccc[nH]1)c1[nH]c2ccc(Br)cc2c1-c1ccccc1` it was -0.633% (active); in that of `O=c1[nH]nc(-c2ccc(Br)cc2)cc1Cc1ccc(O)cc1`, 107% (inactive); in that of `CCCCCCCCCCOC(=O)c1nn(C(C)=O)c2cc(C)c(C)cc12`, 111% (inactive).
Turning to `COc1cccc2nc3n(c12)C(c1c(F)cccc1F)SC3` (stereo not drawn), the growth is 89.2% (inactive).
In the case of `O=Cc1ccc(-c2cn3ccnc3c(-c3ccc4ncn(Cc5ccccc5)c4c3)n2)cc1` it was 105% (inactive); in that of `COc1ccc(-c2cc(C(=O)Nc3ccc(C)cc3)nc3[nH]c(=O)sc23)cc1`, 66.6% (inactive).
To `Nc1c2c(nc3ccc(Br)cc13)CC(c1ccccc1)CC2=O` (stereo not drawn) belongs -4.68% (active); to `CC(=O)OCC1OC(OCC2OC(OC(C)=O)C(OC(C)=O)C(OC(C)=O)C2OC(C)=O)C(OC(C)=O)C(OC(C)=O)C1OC(C)=O` (stereo not drawn), 81.3% (inactive).
To `O=C1/C(=C/c2cc(F)cc(F)c2)Cc2cc3c(cc21)OCO3` belongs 8.61% (active).
Turning to `COC(=O)c1[nH]nc(OC)c1C1(C(C#N)c2nc3ccccc3s2)CCCc2ccccc21` (stereo not drawn), the growth was 98.2% (inactive).
In the case of `CS(=O)(=O)c1ccc(-c2nn(-c3ccccc3)cc2/C=N/NC(=O)c2nc(N)n[nH]2)cc1` it was 98.2% (inactive).
In the case of `Cc1c(C)c([N+](=O)[O-])c(C)c([N+](=O)[O-])c1C` it was 97.6% (inactive); in that of `Brc1cc(-c2cc(-c3ccc4c(c3)OCCO4)[nH]n2)cs1`, 12% (inactive); in that of `CCCCCCCOc1cccc(/C=C2\N=C3SCCCN3C2=O)c1`, 89.2% (inactive).
